# From PubChem BioAssay
# In the library only some 4% were active in any assay of this set; here they are far more common.
# D1 antagonist: antagonists of human D1 dopamine receptor. AID 504652. 3.2% of 360,000 active. activity change, negative = inhibition, % at 10 µM. HEK293 TREx D1 cells, calcium flux, dopamine EC80; hits give low values; in the data active = activity change below about -30%; note: % is set by controls: 0 for no effect and ±100 for the full control effect
#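 Compound effects on dopamine-evoked calcium signalling were measured in tetracycline-induced HEK293 Trex D1 cells. Dopamine at EC80 followed a 180 s compound pre-read, and fluorescence was tracked kinetically for 180 s more.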
# D1 PAM: human D1 dopamine receptor positive modulation. P21728. HEK293 TREx D1 cells, calcium flux, dopamine EC20 potentiation. potentiation, % at 10 µM. 0.036% of 360,000 active. AID 504651; in the data active = potentiation above about 30%; note: 0% is about no effect
# TRHR agonist: activates the human TRH receptor; TRHR cells, calcium flux fluo-8, FDSS agonist mode; activation, % at 2 µM; 0.18% of 360,000 active; AID 493084; note: 0% is about no effect
# Target sequence (P34981 whole entry, looked up): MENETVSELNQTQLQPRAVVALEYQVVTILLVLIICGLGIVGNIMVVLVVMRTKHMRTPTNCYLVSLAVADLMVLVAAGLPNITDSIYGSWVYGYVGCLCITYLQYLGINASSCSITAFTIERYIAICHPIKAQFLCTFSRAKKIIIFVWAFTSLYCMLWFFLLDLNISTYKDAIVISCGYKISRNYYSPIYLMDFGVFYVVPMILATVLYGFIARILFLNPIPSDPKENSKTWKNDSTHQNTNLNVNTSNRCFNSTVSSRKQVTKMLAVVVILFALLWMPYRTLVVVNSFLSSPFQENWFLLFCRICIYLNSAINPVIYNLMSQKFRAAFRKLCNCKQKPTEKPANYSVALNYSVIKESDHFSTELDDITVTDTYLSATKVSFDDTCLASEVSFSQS
#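 TRHR-expressing cells loaded with fluo-8 calcium dye; 23 nL library compound pin-transferred, kinetic FDSS fluorescence (Ex 480/Em 530) recorded about 180 s for agonist-induced calcium release, before a 10 nM TRH EC20 addition for potentiator mode.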
# TRHR PAM: allosterically enhances the human TRH receptor | P34981 | AID 493056 | enhancement, % at 2 µM | TRHR cells, fluo-8 calcium fluorescence, EC20 TRH enhancement | 0.66% of 360,000 active; in the data active = enhancement above about 30%; note: 0% is about no effect
#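 Enhancer read-out: after compound pinning and an initial kinetic agonist-mode read, an EC20 of TRH (10 nM final) was injected and fluo-8 calcium signal (Ex 480/Em 530) followed at 1 s/cycle for 100 cycles in TRHR-expressing cells.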
# D1 ag: activates the human D1 dopamine receptor; activation, % at 2 µM; P21728; AID 504660; 1% of 360,000 active; HEK293 T-REx D1 cells, calcium flux, agonist mode; note: 0% is about no effect
#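 Inducible HEK293 T-REx D1 cells, force-coupled to calcium signalling, were plated at 4000 cells/well with tetracycline and held overnight at 30 C. After no-wash calcium dye loading, compound-evoked calcium rise over 180 s flagged agonists.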
# Glioma ERSR ind: ER stress response induction in glioma; Potency, µM, without a hit: top-dose activation, usual class: activators; U87-MG GRP78 promoter luciferase reporter, 16 h; 0.02% of 420,000 active; active = well fitted activation curve with a large enough effect; note: potency is the fitted concentration of half-maximal effect; series mostly up to about 76 µM; % of control where 0% means no effect; nearly all actives have a fitted effect of over 35% in size
#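 Stably transfected U87-MG glioma cells carrying a GRP78-based luciferase sensor; 16 h compound incubation. Luminescence end-point read 10 min after Bright-Glo addition at room temperature.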
# An asterisk follows results filed as active; . = not tested or not shown; ! = repeats disagree. Cut-off read from the data, not from the text of the source, unless noted: active = activation above about 30%; inactive = the rest.
SMILES,D1 antagonist,D1 PAM,TRHR agonist,TRHR PAM,D1 ag,Glioma ERSR ind
Brc1ccc(-c2noc(COc3ccc4c(c3)CCC4)n2)o1,-2.2,1.3,1.1,-3.3,9.5,2.5%
Cc1ccc(CNC(=O)c2cc(=O)c3cc(C)ccc3o2)cc1,1.9,-9.7,-0.6,10.2,60.4*!,-0.5%
CCOC(=O)c1sc(N/N=C/c2ccc(N(C)C)cc2)nc1C,-46.6*,-10.8,1.0,-8.7,-0.5,0.8%
O=c1oc2cc(O)ccc2cc1-c1nc2c(s1)CCc1ccccc1-2,-23.2,-9.8,199.4*,-22.5,282.5*,-2.3%
O=C1N/C(=N\S(=O)(=O)c2ccccc2)S/C1=C\c1cc([N+](=O)[O-])ccc1O,7.0,-2.6,113.7*,39.6*,167.6*,-4.2%
O=C1CCCC2=C1C(c1ccc(O)c(Br)c1)C1=C(CCCC1=O)N2c1ccccc1,-36.5*,0.6,0.2,-5.4,9.5,-1.0%
CCC(CC)C(=O)Nc1cccc(C(=O)N2CCOCC2)c1,-31.8*,-0.1,0.1,1.6,2.5,0.1%
O=C(NCc1cccnc1)c1ccc(COc2ccc(Cl)cc2)cc1,-31.9*,-5.9,-0.8,-6.8,13.6,7.2%
O=C(COc1ccc(Cl)cc1)Nc1ccccc1C(=O)NCc1cccnc1,17.2,2.9,-0.8,-4.0,87.7*,-0.6%
COc1cc(NC(=S)N2CCN(C/C=C/c3ccccc3)CC2)cc(OC)c1,-3.0,2.0,0.0,-1.6,2.7,-2.6%
CCOC(=O)N1CCC(NC(=O)c2ccc3c(c2)N(Cc2ccc(F)cc2)C(=O)c2ccccc2S3=O)CC1 (stereo not given),2.5,-1.5,1.0,37.3*,2.2,3.0%
CCOc1ccc2nc(N3CCC(C(=O)Nc4c(C)cccc4C)CC3)sc2c1,-56.5*,-1.7,-0.2,6.0,-0.9,-1.7%
COc1ccc(S(=O)(=O)N2CCC(C(=O)NCCC3=CCCCC3)CC2)cc1OC,-43.0*,-7.2,0.3,9.9,0.6,-1.2%
CCOc1cc(CNCCO)cc(Br)c1OCc1ccccc1,.,-6.9,-0.1,-2.7,8.2,-5.7%
COc1ccc(C2/C=C\CN(C(=O)C3CCCCC3)CC(=O)N2Cc2ccc(F)cc2)cc1 (stereo not given),8.7,-4.7,0.2,-2.7,3.2,-6.6%
Cc1ccc(NC(=O)N2C3CCCC2CC(NC(=O)C2CC2)C3)cc1 (stereo not given),-5.0,-4.5,-0.4,30.1*,0.6,-0.3%
COc1cccc(C2=CC(c3ccccc3)n3nnnc3N2)c1 (stereo not given),.,.,.,.,.,4.1%
O=C1Nc2ccccc2C12OCCCCO2,-8.2,-0.7,-0.4,-0.4,4.5,0.9%
Cc1ccc(NC(=O)Nc2ccno2)cc1,-36.8*,-8.8,0.0,-1.2,1.0,-3.5%
O=c1cc(/C=C/c2ccc([N+](=O)[O-])cc2)c2ccccc2[nH]1,.,.,.,.,.,-4.2%
COC(=O)c1sc(S(=O)(=O)N2CCN(c3ccccc3F)CC2)c(C(=O)OC)c1C,.,.,.,.,.,-3.7%
Cc1c(NC(=O)Cn2ccc([N+](=O)[O-])n2)c(=O)n(-c2ccccc2)n1C,-3.7,0.2,-0.7,5.5,5.4,-2.5%
CCc1nc2cc(C(=O)N3CCC[C@H]3CO)cc(NC(=O)c3ccccc3OC)c2n1C,.,.,.,.,.,-2.2%
Fc1ccc2[nH]c3c(c2c1)CN(C(=S)NCc1ccccc1)CC3,-38.0*,-3.8,-1.5,5.9,5.7,-2.1%
COC(=O)c1ccc(-n2nnnc2SCC(=O)N2CCCCC2)cc1,-30.2*,-4.1,-0.4,5.5,5.4,-1.7%
SMILES,D1 antagonist,D1 PAM,TRHR agonist,TRHR PAM,D1 ag,Glioma ERSR ind
O=C(c1ccc(Cn2cc(Br)cn2)cc1)N1N=C(C(F)F)CC1(O)C(F)F (stereo not given),70.6,-2.2,1.2,5.8,47.6*,2.0%
O=C(O)c1cccnc1SCc1cccc(Cl)c1,-39.7*!,-12.7,-0.5,-27.4,0.9,1.9%
O=C(CC(c1ccccc1)c1ccccc1O)NCCN1CCOCC1 (stereo not given),-53.3*,-0.2,0.1,5.2,0.3,-5.9%
CC1=C(C(N)=O)C(c2ccc(Br)cc2)n2nc(CCCO)nc2N1 (stereo not given),0.2,-10.9,0.9,-1.1,4.2,-2.1%
O=C(Nc1ccc(S(=O)(=O)NCc2ccccc2)cc1)c1ccccc1[N+](=O)[O-],-72.2*,-6.9,1.7,0.7,15.9,-3.2%
COC(=O)CCC(=O)NC(=S)Nc1sc(C)c(C)c1C(N)=O,8.3,1.3,0.3,2.5,0.9,-6.5%
CC1=C[C@@H](O)CC(C)(C)[C@@H]1/C=C/C(C)=C/C=C/C(C)=C/C=C/C=C(C)/C=C/C=C(C)/C=C/C1=C(C)C[C@H](O)CC1(C)C,.,.,.,.,.,-0.4%
O=C(C[n+]1cccc2cccc(O)c21)c1ccccc1,.,.,.,.,.,-2.8%
COc1ccc(N/C(N)=N/c2nc(C)cc(=O)[nH]2)cc1,-36.6*,-1.6,0.3,7.1,4.5,-2.5%
CC1CC=CC2C1C(=O)N(Cc1ccccc1)C2c1ccc(-c2ccc(N(C)C)cc2)cc1F (stereo not given),.,.,.,.,.,-4.0%
CCOC(=O)N1CCN(C(=O)c2ccc3c(c2)N(Cc2ccccc2F)C(=O)c2ccccc2S3=O)CC1 (stereo not given),-47.0*,-3.8,-0.1,6.8,0.3,-1.3%
COc1ccc(NS(=O)(=O)c2cccc(NC(=O)CNC(C)=O)c2)cc1,-3.4,-1.3,0.9,-0.5,4.2,-3.1%
CCCNC(=S)NC1CC2CCCC(C1)N2Cc1ccc(F)cc1 (stereo not given),-7.4,-3.1,0.6,1.6,7.0,-3.0%
C/C(=C\C(=O)c1ccc(Br)cc1)NCc1ccc(C)cc1,1.7,-7.6,-0.1,39.9*,1.0,2.1%
Cc1cccc(CNC(=O)c2cnn(-c3nccc(-c4cccs4)n3)c2C(C)C)n1,.,.,.,.,.,-3.1%
CN(C)c1nc(NC2CCC(NC(=O)c3ccc(F)c(F)c3)CC2)nc2ccccc12 (stereo not given),.,.,.,.,.,5.3%
O=C(COc1cccc2c1CCN(Cc1ccccc1F)C2=O)N1CCCCC1,-10.5,0.9,-0.2,-2.7,3.0,-2.7%
Cn1cc(C(=O)Nc2ccc3c(c2)CCC3)cn1,-30.7*,-3.6,0.2,-1.2,1.1,3.0%
O=C(c1cc([N+](=O)[O-])ccc1Cl)N1c2ccccc2Sc2ccccc21,-36.6*,-7.0,-0.5,0.7,2.9,-1.5%
COc1cc(OC)c(C2Nc3c(C)cccc3-c3cc(C)nn32)cc1OC (stereo not given),-6.9,-5.2,-0.7,30.9*,3.3,-4.1%
COc1ccc(CN2CCN(Cc3c[nH]c4ccccc34)CC2CCO)c(F)c1 (stereo not given),-36.2*,-10.7,1.3,1.0,14.8,-2.2%
CCOc1ccc(NC(=O)COc2ccc(-n3cnnn3)cc2)cc1,-13.3,-4.1,-0.1,1.4,-0.6,-1.1%
CN(CC(=O)Nc1cccc(C#N)c1)Cc1ccc(Cl)cc1,-41.8*,-11.1,0.0,-0.3,1.2,-5.2%
C#CCOc1ccc(C(=O)N(C)c2ccccc2I)cc1,.,.,.,.,.,-3.0%
